Measured values taken from PubChem BioAssay (EPA / NIEHS).
Records with an inconclusive call do not appear. Calls of active or inactive are those of the source. The calls were made as follows, unless noted: active = hit-call score of the fitted dose curve at least 0.9, where 1 is the maximum; inactive = score below 0.9.

Experiments:
[1] = ATG_PBREM_CIS: Attagene CIS-FACTORIAL HepG2 Assay for human Phenobarbital-responsive Enhancer Module (PBREM) (AID 2282955); conditions: HepG2 PBREM cis-reporter, Attagene multiplexed transcription; actives raise or lower the signal
Procedure, shortened: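 After a 24 h incubation with test chemical, transfected HepG2 cells yield total RNA; reporter-specific RT-PCR products are fluorescently labelled, HpaI-digested and resolved by capillary electrophoresis against ROX size standards.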

[2] = biological target: Paired box protein Pax-6 (Homo sapiens) (UniProt P26367); assay: ATG_Pax6_CIS: Attagene CIS-FACTORIAL HepG2 Assay for human Paired Box 6 (PAX6) (AID 2282956); conditions: HepG2 CIS-FACTORIAL PAX6 reporter transcription, RNA readout; actives raise or lower the signal
Chain of Paired box protein Pax-6 (Homo sapiens) (P26367 whole entry, looked up): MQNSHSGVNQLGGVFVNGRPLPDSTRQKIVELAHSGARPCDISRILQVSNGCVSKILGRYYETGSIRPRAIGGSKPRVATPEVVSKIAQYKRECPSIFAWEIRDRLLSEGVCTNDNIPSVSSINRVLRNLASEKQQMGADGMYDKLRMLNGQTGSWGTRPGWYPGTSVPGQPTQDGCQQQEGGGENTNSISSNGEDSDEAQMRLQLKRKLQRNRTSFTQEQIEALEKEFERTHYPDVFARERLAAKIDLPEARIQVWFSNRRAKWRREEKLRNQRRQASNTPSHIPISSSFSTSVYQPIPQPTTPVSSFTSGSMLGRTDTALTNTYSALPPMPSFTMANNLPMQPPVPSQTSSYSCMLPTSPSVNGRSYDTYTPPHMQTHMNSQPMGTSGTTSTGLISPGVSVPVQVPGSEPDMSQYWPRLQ
Procedure, shortened: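 HepG2 cells transiently transfected with cis-promoter-driven multiplexed reporter units sensing endogenous transcription factor activity; 24 h chemical exposure. Reporter mRNA quantified by RT-PCR, 6-FAM labelling, HpaI digestion and capillary electrophoresis; bidirectional fit versus DMSO baseline.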

[3] = ATG_PXRE_CIS: Attagene CIS-FACTORIAL HepG2 Assay for human Pregnane X Receptor Element (PXRE) (AID 2282957); conditions: HepG2 Attagene CIS-FACTORIAL PXRE reporter, mRNA; actives raise or lower the signal
Procedure, shortened: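 HepG2 cells transiently transfected with cis-element-driven multiplexed reporter units; after 24 h chemical exposure, reporter mRNA measured by RT-PCR, 6-FAM labelling, HpaI digestion and capillary electrophoresis. Bidirectional fitting relative to DMSO.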

[4] = ATG_PPRE_CIS: Attagene CIS-FACTORIAL HepG2 Assay for human Peroxisome Proliferator-activated Response Element (PPRE) (AID 2282958); conditions: HepG2 PPRE cis-element reporter, Attagene transcription factor profiling; actives raise or lower the signal
Procedure, shortened: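 Multiplexed reporter transcription units under cis-regulatory promoters were transfected into HepG2 cells to capture endogenous factor activity. A 24 h incubation preceded RNA isolation and fluorescent RT-PCR fragment analysis.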

[5] = ATG_Sox_CIS: Attagene CIS-FACTORIAL HepG2 Assay for human SRY-box transcription factor (SOX) (AID 2282960); conditions: HepG2 Attagene cis-factorial SOX reporter, mRNA; actives raise or lower the signal
Procedure, shortened: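 After 24 h of chemical treatment, transfected HepG2 reporter cells are lysed for total RNA. Transcript levels come from RT-PCR with labelled primer extension and capillary electrophoresis, analysed bidirectionally versus DMSO.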

[6] = biological target: Transcription factor Sp1 (Homo sapiens) (UniProt P08047); assay: ATG_Sp1_CIS: Attagene CIS-FACTORIAL HepG2 Assay for human Specificity Protein 1 (Sp1) (AID 2282961); conditions: HepG2 Sp1 cis-reporter transcription, actives raise or lower the signal
Chain of Transcription factor Sp1 (Homo sapiens) (P08047 whole entry, looked up): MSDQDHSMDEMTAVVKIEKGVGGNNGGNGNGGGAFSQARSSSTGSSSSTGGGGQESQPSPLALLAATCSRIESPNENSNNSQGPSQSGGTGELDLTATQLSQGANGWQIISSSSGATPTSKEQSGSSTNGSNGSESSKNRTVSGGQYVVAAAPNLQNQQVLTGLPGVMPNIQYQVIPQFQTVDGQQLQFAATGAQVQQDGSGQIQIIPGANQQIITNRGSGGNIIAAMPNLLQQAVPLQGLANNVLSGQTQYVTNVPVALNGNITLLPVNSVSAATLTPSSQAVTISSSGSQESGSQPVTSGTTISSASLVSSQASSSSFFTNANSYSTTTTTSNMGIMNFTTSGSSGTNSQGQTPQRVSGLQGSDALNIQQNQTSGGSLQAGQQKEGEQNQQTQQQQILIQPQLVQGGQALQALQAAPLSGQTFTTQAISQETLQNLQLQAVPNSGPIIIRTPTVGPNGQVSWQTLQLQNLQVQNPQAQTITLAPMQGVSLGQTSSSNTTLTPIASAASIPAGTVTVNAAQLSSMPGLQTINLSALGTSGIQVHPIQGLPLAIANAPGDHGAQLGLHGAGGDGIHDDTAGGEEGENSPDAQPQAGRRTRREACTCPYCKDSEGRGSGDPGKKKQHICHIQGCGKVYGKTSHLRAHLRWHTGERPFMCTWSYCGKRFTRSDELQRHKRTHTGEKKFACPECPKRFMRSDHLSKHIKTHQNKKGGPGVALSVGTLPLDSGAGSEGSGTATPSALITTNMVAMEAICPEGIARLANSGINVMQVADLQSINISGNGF
Procedure, shortened: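 Sp1-driven reporter mRNA, read as capillary electrophoresis fluorescence after RT-PCR, in transiently transfected HepG2 cells dosed for 24 h; signal change in either direction relative to DMSO.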

[7] = ATG_SREBP_CIS: Attagene CIS-FACTORIAL HepG2 Assay for human Sterol Regulatory Element Binding (SREBP) (AID 2282962); conditions: HepG2 Attagene cis-factorial SREBP reporter, mRNA; actives raise or lower the signal
Procedure, shortened: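 HepG2 cells transiently transfected with multiplexed cis-promoter reporter units sensing endogenous transcription factors; reporter mRNA measured 24 h after dosing by RT-PCR, 6-FAM labeling, HpaI digestion and capillary electrophoresis. Bidirectional fit versus DMSO.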

[8] = biological target: Signal transducer and activator of transcription 3 (Homo sapiens) (UniProt P40763); assay: ATG_STAT3_CIS: Attagene CIS-FACTORIAL HepG2 Assay for human Signal Transducer and Activator of Transcription 3 (STAT3) (AID 2282963); conditions: HepG2, Attagene cis-factorial STAT3 reporter transcription; actives raise or lower the signal
Chain of Signal transducer and activator of transcription 3 (Homo sapiens) (P40763 whole entry, looked up): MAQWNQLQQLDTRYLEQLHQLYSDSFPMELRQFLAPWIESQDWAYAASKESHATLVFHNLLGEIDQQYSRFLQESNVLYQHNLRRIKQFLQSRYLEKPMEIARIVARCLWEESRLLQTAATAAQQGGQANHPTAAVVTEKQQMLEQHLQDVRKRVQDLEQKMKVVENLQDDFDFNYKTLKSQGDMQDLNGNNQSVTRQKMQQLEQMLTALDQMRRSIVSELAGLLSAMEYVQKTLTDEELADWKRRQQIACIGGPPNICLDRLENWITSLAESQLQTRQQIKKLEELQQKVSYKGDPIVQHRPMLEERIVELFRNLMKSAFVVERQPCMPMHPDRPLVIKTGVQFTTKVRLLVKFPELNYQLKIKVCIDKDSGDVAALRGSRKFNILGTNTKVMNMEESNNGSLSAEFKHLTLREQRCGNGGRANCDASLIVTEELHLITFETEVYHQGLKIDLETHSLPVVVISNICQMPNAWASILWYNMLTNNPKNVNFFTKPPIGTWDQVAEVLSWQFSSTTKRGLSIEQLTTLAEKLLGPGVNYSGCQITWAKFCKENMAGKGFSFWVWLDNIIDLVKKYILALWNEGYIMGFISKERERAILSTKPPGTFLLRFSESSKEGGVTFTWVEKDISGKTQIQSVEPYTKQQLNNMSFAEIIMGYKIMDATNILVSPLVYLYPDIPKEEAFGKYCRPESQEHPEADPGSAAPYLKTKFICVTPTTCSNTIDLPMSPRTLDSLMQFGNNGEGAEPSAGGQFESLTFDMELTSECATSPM
Procedure, shortened: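 Endogenous STAT3-responsive cis-element activity was read in transiently transfected HepG2 cells after 24 h treatment. Reporter transcripts were quantified via RT-PCR and capillary electrophoresis, with DMSO as negative control and bidirectional curve fitting.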

[9] = ATG_TCF_b_cat_CIS: Attagene CIS-FACTORIAL HepG2 Assay for human T-Cell-Factor with beta-catenin (TCF/b-cat) (AID 2282965); conditions: HepG2 TCF/beta-catenin cis-reporter transcription, actives raise or lower the signal
Procedure, shortened: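 Measured: reporter mRNA in HepG2 transiently transfected with cis-promoter reporter units, 24 h after chemical addition. Fitting was bidirectional, DMSO as negative control.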

[10] = ATG_TAL_CIS: Attagene CIS-FACTORIAL HepG2 Assay for human TAL Basal Promoter (AID 2282966); conditions: HepG2 Attagene cis-factorial TAL promoter reporter; actives raise or lower the signal;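 also: background control endpoint measuring basal TAL promoter reporter mRNA not a specific factor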
Procedure, shortened: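 HepG2 cells transiently transfected with multiplexed cis-promoter reporter units, dosed 24 h. Reporter mRNA quantified by RT-PCR, 6-FAM labelling, HpaI digestion and capillary electrophoresis; TAL basal promoter serves as background control, fitted bidirectionally versus DMSO.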

[11] = ATG_TGFb_CIS: Attagene CIS-FACTORIAL HepG2 Assay for human Transforming Growth Factor (TGF) (AID 2282967); conditions: HepG2 Attagene CIS TGFb reporter, mRNA transcription; actives raise or lower the signal
Procedure, shortened: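 After a 24-hour incubation with compound, transfected HepG2 cells were lysed for RNA; reporter cDNA was amplified, fluorescently end-labeled and separated by CE. DMSO served as baseline for bidirectional fits.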

[12] = ATG_VDRE_CIS: Attagene CIS-FACTORIAL HepG2 Assay for human Vitamin D Receptor Element (VDRE) (AID 2282968); conditions: HepG2 VDRE cis-reporter transcription, actives raise or lower the signal
Procedure, shortened: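 Reporter mRNA induction, quantified by capillary electrophoresis of fluorescently labelled RT-PCR products, was read 24 h after dosing HepG2 cells carrying transiently transfected cis-regulated reporter units; gain or loss relative to DMSO.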

[13] = biological target: Estrogen receptor (Homo sapiens) (UniProt P03372); assay: ATG_ERa_TRANS: Attagene TRANS-FACTORIAL HepG2 Assay for human Estrogen Receptor alpha (ERa) (AID 2282970; active = hit-call score of the fitted dose curve at least 0.9, where 1 is the maximum); conditions: HepG2 Attagene TRANS ERa GAL4 reporter, mRNA
Chain of Estrogen receptor (Homo sapiens) (P03372 whole entry, looked up, the tested form may be a part): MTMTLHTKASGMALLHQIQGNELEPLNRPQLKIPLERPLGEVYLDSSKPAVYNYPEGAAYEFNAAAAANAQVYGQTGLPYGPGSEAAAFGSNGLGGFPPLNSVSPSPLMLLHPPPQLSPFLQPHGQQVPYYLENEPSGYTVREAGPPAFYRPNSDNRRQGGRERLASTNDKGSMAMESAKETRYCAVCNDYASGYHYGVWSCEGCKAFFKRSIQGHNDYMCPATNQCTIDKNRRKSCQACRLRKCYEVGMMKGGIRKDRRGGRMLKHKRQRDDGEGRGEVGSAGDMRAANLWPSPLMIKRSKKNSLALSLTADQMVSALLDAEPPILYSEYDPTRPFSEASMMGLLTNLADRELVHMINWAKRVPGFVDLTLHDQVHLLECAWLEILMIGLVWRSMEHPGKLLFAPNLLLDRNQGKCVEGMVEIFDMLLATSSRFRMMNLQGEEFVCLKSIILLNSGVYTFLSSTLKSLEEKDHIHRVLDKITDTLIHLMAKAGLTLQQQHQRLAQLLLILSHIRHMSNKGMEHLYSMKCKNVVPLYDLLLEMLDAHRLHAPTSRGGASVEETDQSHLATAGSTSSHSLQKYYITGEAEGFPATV
Procedure, shortened: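 HepG2 cells transiently transfected with multiplexed GAL4-UAS reporter units read out chimeric NR-Gal4 activity. After 24 h compound exposure, reporter mRNA was quantified by RT-PCR, 6-FAM labeling, HpaI digestion and capillary electrophoresis, relative to DMSO.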

[14] = biological target: X-box-binding protein 1 (Homo sapiens) (UniProt P17861); assay: ATG_Xbp1_CIS: Attagene CIS-FACTORIAL HepG2 Assay for human X-box Binding Protein 1 (XBP1) (AID 2282972); conditions: HepG2 XBP1 cis-element reporter, Attagene multiplex; actives raise or lower the signal
Chain of X-box-binding protein 1 (Homo sapiens) (P17861 whole entry, looked up): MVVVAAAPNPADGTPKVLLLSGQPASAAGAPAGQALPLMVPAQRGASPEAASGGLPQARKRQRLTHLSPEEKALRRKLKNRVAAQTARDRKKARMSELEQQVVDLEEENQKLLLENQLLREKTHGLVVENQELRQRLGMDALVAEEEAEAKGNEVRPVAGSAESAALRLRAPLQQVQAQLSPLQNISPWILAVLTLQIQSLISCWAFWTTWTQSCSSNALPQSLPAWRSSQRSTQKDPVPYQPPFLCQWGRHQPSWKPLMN
Procedure, shortened: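 HepG2 cells transiently transfected with multiple cis-element reporter units report endogenous TF activity; 24 h exposure, then reporter mRNA measured by RT-PCR, 6-FAM labelling, HpaI digestion and capillary electrophoresis. Bidirectional fitting versus DMSO.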

[15] = ATG_M_19_TRANS: Attagene TRANS-FACTORIAL HepG2 Assay for M19 Transcription Factor (Internal Marker) (AID 2282974; active = hit-call score of the fitted dose curve at least 0.9, where 1 is the maximum); conditions: HepG2 Attagene TRANS-FACTORIAL M19 internal marker reporter
Procedure, shortened: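 Measured here: internal-marker reporter transcript from HepG2 cells transfected with MRTUs, harvested at 24 h. cDNA PCR products were 6-FAM labelled by primer extension, cut with HpaI for 2 h at 37 C, and resolved by CE.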

[16] = ATG_GAL4_TRANS: Attagene TRANS-FACTORIAL HepG2 Assay for GAL4 (Internal Marker) (AID 2282976; active = hit-call score of the fitted dose curve at least 0.9, where 1 is the maximum); conditions: HepG2 Attagene TRANS GAL4 internal marker reporter
Procedure, shortened: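 Background-control readout: GAL4-UAS reporter transcript in transiently transfected HepG2 cells after 24 h compound exposure. Measured by RT-PCR, 6-FAM primer extension, HpaI digest and capillary electrophoresis; gain-of-signal fit versus DMSO.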

[17] = ATG_TA_CIS: Attagene CIS-FACTORIAL HepG2 Assay for human TA Basal Promoter (AID 2282964); conditions: HepG2 Attagene CIS-factorial TA basal promoter reporter; actives raise or lower the signal
Procedure, shortened: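 Transient MRTU transfection of HepG2 preceded 24 h compound exposure. Reporter mRNA levels were then read by RT-PCR with capillary electrophoresis, and this background-control endpoint was fitted bidirectionally to DMSO.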

[18] = biological target: Nuclear receptor subfamily 1 group I member 3 (Homo sapiens) (UniProt Q14994); assay: ATG_CAR_TRANS: Attagene TRANS-FACTORIAL HepG2 Assay for human Constitutive Androstane Receptor (CAR) (AID 2282969; active = hit-call score of the fitted dose curve at least 0.9, where 1 is the maximum;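 also: activators raise reporter mRNA above DMSO so AC50 marks induction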); conditions: HepG2 Attagene TRANS-FACTORIAL CAR reporter
Chain of Nuclear receptor subfamily 1 group I member 3 (Homo sapiens) (Q14994 whole entry, looked up, the tested form may be a part): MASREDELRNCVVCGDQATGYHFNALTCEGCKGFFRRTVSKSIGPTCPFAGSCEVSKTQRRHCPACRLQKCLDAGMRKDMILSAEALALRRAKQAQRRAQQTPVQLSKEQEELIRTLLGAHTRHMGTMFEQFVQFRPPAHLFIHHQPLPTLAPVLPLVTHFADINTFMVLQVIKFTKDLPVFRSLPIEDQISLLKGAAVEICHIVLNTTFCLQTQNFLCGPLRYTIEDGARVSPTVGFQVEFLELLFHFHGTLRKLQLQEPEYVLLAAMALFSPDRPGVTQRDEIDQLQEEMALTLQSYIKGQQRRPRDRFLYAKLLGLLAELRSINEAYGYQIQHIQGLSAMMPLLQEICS
Procedure, shortened: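 Readout is reporter mRNA induction, quantified by fluorescent primer extension and capillary electrophoresis after RT-PCR. Cells were HepG2 transiently carrying chimeric NR-Gal4 constructs with GAL4-UAS reporters, treated for 24 h; activity scored upward from DMSO.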

[19] = ATG_RORE_CIS: Attagene CIS-FACTORIAL HepG2 Assay for human RAR-related Orphan Receptor Element (RORE) (AID 2282959); conditions: HepG2 Attagene cis-factorial RORE reporter, mRNA; actives raise or lower the signal
Procedure, shortened: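 Fluorescence intensity of reporter-specific cDNA fragments, separated by capillary electrophoresis, gives the signal. Source: HepG2 liver cells transiently transfected with cis-element reporters and exposed 24 h; DMSO-normalized bidirectional fit.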

Measured: AC50

CC(=O)OC/C=C(C)/C=C/C=C(C)/C=C/C1=C(C)CCCC1(C)C
active: [2] 72.2 µM | [3] 0.426 µM | [5] 138 µM | [6] 172 µM | [7] 100 µM | [9] 100 µM | [11] 1.23 µM | [12] 0.946 µM
inactive: [1] | [4] | [8] | [10] | [13] | [14] | [15] | [16]

N#CCCNCCC#N
not listed: [10] | [15] | [19]
inactive: all other assays above

CCCCC(CC)COCCO (stereo not drawn)
not listed: [15] | [17] | [19]
inactive: all other assays above

CC1(C)[C@H](C=C(Cl)Cl)[C@H]1C(=O)OCc1cccc(Oc2ccccc2)c1
active: [3] 3.1 µM | [12] 4.62 µM | [13] 8.45 µM
not listed: [4]
inactive: all other assays above

C=C(C)C(=O)OCCN(C)C
not listed: [4] | [11] | [14]
inactive: all other assays above

CC1=C(C=O)C(C)(C)CCC1
active: [3] 1.75 µM
not listed: [4] | [15] | [16]
inactive: all other assays above
